# Measurements as given in PubChem BioAssay (EPA / NIEHS).
# Inconclusive results are not listed. Active and inactive are the calls of the source. Rule for the calls: active = hit-call score of the fitted dose curve at least 0.9, where 1 is the maximum; inconclusive = response in the unintended direction; inactive = score below 0.9.
# Columns and labels:
# [1] = target: guinea pig Opioid, Kappa 1 Receptor (OpiateK), OPRK1 (gene 100135587) (UniProt P41144); experiment: NVS_GPCR_gOpiateK: NovaScreen (NVS) G Protein-Coupled Receptor Assay for guinea pig Opioid, Kappa 1 Receptor (OpiateK) (AID 2283252);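 note: radioligand displacement from kappa opioid receptor in guinea pig cerebellar membranes; active means reduced radioligand binding relative to DMSO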
# Method in brief: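 Radioligand competition binding using guinea pig cerebellum membrane fraction; 2 h exposure; filter radiodetection. Single concentration 25 uM (duplicate), follow-up concentration-response for actives.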
# [2] = target: human Adenosine A2a Receptor (AdoRA2a), ADORA2A (gene 135) (UniProt P29274); experiment: NVS_GPCR_hAdoRA2a: NovaScreen (NVS) G Protein-Coupled Receptor Assay for human Adenosine A2a Receptor (AdoRA2a) (AID 2283256)
# Method in brief: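 Compounds screened in duplicate at 25 uM, with actives followed up in concentration series, for displacement of a radioligand from HEK293-derived receptor protein. Bound counts read by filter scintillation at 1.5 hours, DMSO as baseline.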
# [3] = target: human Serotonin, 5-Hydroxytryptamine Receptor 5A (5HT5A), HTR5A (gene 3361) (UniProt P47898); experiment: NVS_GPCR_h5HT5A: NovaScreen (NVS) G Protein-Coupled Receptor Assay for human Serotonin, 5-Hydroxytryptamine Receptor 5A (5HT5A) (AID 2283251)
# Method in brief: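 Membranes from HEK293 cells, radioligand binding read by filtration and scintillation after 1 h. Single-concentration duplicate testing at 25 uM, then concentration-response for actives; positive-direction fitting relative to DMSO.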
# [4] = target: human Serotonin, 5-Hydroxytryptamine Receptor 6 (5HT6), HTR6 (gene 3362) (UniProt P50406); experiment: NVS_GPCR_h5HT6: NovaScreen (NVS) G Protein-Coupled Receptor Assay for human Serotonin, 5-Hydroxytryptamine Receptor 6 (5HT6) (AID 2283253)
# Method: NVS_GPCR_h5HT6 is a biochemical, single-readout assay that uses extracted gene-proteins from HEK293 in a cell-free assay. Measurements were taken 1 hour after chemical dosing in a 96-well plate.NVS_GPCR_h5HT6 is one of one assay component(s) measured or calculated from the NVS_GPCR_h5HT6 assay. It is designed to make measurements of radioligand binding, a form of binding reporter, as detected with scintillation counting signals by Filter-based radiodetection technology.Data from the assay component NVS_GPCR_h5HT6 was analyzed into 1 assay endpoint. This assay endpoint, NVS_GPCR_h5HT6, was analyzed in the positive analysis fitting direction relative to DMSO as the negative control and baseline of activity. […] Furthermore, this assay endpoint can be referred to as a primary readout, because the performed assay has only produced 1 assay endpoint. […]
# Binding assays used specific radioligands (tritiated, iodinated) with non-radioactive competitive displacement ligands in agonist or antagonist protocols (as indicated) and various reference compounds and inhibitors to titrate specific binding to receptors and transporters. Most enzyme assays (CYPs, kinases, phosphatases, proteases, HDACs) used recombinant protein and specific substrates (fluorescence mostly, some colorimetric and radioactive) and inhibitors, followed by a biochemical separation of substrate and product. […]
# [5] = target: human Serotonin, 5-Hydroxytryptamine Receptor 7 (5HT7), HTR7 (gene 3363) (UniProt P34969); experiment: NVS_GPCR_h5HT7: NovaScreen (NVS) G Protein-Coupled Receptor Assay for human Serotonin, 5-Hydroxytryptamine Receptor 7 (5HT7) (AID 2283255);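 note: hits reduce specific radioligand binding relative to DMSO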
# Method in brief: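 Filter-bound radioactivity counted after 1 h, with loss of specific radioligand binding fitted against DMSO. Membrane protein came from CHO cells expressing human 5HT7. Chemicals were tested first at 25 uM in duplicate, then in concentration series if active.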
# [6] = target: human Adrenergic, Alpha 2c Receptor (Adra2C), ADRA2C (gene 152) (UniProt P18825); experiment: NVS_GPCR_hAdra2C: NovaScreen (NVS) G Protein-Coupled Receptor Assay for human Adrenergic, Alpha 2c Receptor (Adra2C) (AID 2283259)
# Method in brief: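 Screened first in duplicate at 25 uM, with actives then run as concentration series. Membranes from Sf9 cells were exposed for 1 h, and displacement of radioligand was counted after filtration, using DMSO as baseline.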
# [7] = target: human Adenosine A1 Receptor (AdoRA1), ADORA1 (gene 134) (UniProt P30542); experiment: NVS_GPCR_hAdoRA1: NovaScreen (NVS) G Protein-Coupled Receptor Assay for human Adenosine A1 Receptor (AdoRA1) (AID 2283254)
# Method: NVS_GPCR_hAdoRA1 is a biochemical, single-readout assay that uses extracted gene-proteins from Human cortical membranes in a tissue-based cell-free assay. Measurements were taken 1 hour after chemical dosing in a 96-well plate.NVS_GPCR_hAdoRA1 is one of one assay component(s) measured or calculated from the NVS_GPCR_hAdoRA1 assay. It is designed to make measurements of radioligand binding, a form of binding reporter, as detected with scintillation counting signals by Filter-based radiodetection technology.Data from the assay component NVS_GPCR_hAdoRA1 was analyzed into 1 assay endpoint. This assay endpoint, NVS_GPCR_hAdoRA1, was analyzed in the positive analysis fitting direction relative to DMSO as the negative control and baseline of activity. Using a type of binding reporter, loss-of-signal activity can be used to understand changes in the binding as they relate to the gene ADORA1. Furthermore, this assay endpoint can be referred to as a primary readout, because the performed assay has only produced 1 assay endpoint. To generalize the intended target to other relatable targets, this assay endpoint is annotated to the gpcr intended target family, where the subfamily is rhodopsin-like receptor. […]
# [8] = target: human Adrenergic, Alpha 2A Receptor (Adra2A), ADRA2A (gene 150) (UniProt P08913); experiment: NVS_GPCR_hAdra2A: NovaScreen (NVS) G Protein-Coupled Receptor Assay for human Adrenergic, Alpha 2A Receptor (Adra2A) (AID 2283257)
# Method in brief: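 Displacement of a specific radioligand from HT29 membrane protein was counted by filter scintillation after 1 h. Compounds were screened in duplicate at 25 uM, and actives were retested in concentration series. Fitting was positive-direction against DMSO.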
# [9] = target: human Adrenergic, Beta 1 Receptor (Adrb1), ADRB1 (gene 153) (UniProt P08588); experiment: NVS_GPCR_hAdrb1: NovaScreen (NVS) G Protein-Coupled Receptor Assay for human Adrenergic, Beta 1 Receptor (Adrb1) (AID 2283258)
# Method in brief: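 Membranes/protein extracted from human neuroepithelioma cells, radioligand competition binding read by filtration and scintillation 2 h post-dose. Single 25 uM duplicate screen, then concentration-response follow-up; DMSO as negative control.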
# [10] = target: Beta-2 adrenergic receptor (Homo sapiens) (UniProt P07550); experiment: NVS_GPCR_hAdrb2: NovaScreen (NVS) G Protein-Coupled Receptor Assay for human Adrenergic, Beta 2 Receptor (Adrb2) (AID 2283261)
# Method in brief: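 Compounds screened in duplicate at 25 uM, then actives in concentration series. Human beta-2 receptor from CHO material, cell-free; radioligand displacement after 1 h measured by filtration and scintillation against DMSO baseline.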
# human Adenosine A2a Receptor (AdoRA2a), ADORA2A (gene 135), sequence (P29274 whole entry, looked up): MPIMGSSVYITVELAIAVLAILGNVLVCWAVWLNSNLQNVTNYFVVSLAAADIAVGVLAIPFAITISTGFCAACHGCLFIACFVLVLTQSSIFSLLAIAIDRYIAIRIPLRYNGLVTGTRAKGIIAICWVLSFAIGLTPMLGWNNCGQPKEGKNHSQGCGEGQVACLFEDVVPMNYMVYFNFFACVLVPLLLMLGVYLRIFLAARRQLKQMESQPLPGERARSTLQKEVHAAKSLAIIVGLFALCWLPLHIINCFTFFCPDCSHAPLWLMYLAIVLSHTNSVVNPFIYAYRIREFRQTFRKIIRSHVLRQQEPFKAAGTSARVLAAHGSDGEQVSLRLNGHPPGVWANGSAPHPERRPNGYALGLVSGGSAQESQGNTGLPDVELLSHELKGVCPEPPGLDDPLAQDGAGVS
# guinea pig Opioid, Kappa 1 Receptor (OpiateK), OPRK1 (gene 100135587), sequence (P41144 whole entry, looked up): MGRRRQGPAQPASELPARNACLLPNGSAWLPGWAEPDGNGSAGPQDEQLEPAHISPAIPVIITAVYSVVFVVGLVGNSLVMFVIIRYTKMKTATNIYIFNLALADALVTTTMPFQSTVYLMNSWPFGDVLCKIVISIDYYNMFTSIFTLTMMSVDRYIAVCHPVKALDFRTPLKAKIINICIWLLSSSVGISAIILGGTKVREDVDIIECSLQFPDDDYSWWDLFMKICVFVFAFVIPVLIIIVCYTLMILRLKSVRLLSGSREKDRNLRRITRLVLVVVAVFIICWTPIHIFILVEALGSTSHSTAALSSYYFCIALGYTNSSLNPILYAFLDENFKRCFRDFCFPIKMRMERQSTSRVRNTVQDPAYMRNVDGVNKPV
# human Serotonin, 5-Hydroxytryptamine Receptor 6 (5HT6), HTR6 (gene 3362), sequence (P50406 whole entry, looked up): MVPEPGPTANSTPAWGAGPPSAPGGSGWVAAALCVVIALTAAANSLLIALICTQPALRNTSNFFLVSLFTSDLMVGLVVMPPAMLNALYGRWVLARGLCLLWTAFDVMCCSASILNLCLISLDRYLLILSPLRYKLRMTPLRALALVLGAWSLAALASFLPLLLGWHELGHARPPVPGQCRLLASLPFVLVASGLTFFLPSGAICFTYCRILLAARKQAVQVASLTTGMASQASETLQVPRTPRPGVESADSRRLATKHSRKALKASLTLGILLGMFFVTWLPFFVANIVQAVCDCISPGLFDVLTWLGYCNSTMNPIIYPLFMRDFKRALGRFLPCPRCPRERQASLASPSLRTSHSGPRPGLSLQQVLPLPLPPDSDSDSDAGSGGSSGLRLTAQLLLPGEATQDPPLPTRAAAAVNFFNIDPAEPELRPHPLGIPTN
# human Serotonin, 5-Hydroxytryptamine Receptor 7 (5HT7), HTR7 (gene 3363), sequence (P34969 whole entry, looked up): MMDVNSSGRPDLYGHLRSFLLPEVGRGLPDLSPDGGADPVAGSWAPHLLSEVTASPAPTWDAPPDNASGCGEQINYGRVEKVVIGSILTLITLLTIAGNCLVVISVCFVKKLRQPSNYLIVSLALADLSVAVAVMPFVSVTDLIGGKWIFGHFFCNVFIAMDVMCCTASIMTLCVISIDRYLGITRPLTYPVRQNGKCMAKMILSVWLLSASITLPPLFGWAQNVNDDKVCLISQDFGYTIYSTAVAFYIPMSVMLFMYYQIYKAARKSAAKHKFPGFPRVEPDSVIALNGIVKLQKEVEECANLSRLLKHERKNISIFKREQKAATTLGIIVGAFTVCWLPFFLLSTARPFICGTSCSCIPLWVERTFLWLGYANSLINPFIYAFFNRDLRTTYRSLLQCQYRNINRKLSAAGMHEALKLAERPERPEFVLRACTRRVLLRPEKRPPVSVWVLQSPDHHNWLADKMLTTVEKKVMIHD
# human Serotonin, 5-Hydroxytryptamine Receptor 5A (5HT5A), HTR5A (gene 3361), sequence (P47898 whole entry, looked up): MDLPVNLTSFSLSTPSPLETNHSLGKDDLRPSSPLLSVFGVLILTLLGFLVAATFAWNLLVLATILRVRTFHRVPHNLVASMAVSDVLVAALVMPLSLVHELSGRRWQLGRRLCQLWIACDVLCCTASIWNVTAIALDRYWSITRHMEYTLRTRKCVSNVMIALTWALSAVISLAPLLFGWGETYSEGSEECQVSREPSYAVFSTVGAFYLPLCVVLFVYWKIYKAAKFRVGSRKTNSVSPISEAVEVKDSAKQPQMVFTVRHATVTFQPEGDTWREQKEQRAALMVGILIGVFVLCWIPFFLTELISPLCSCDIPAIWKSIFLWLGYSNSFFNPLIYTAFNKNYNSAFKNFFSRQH
# human Adenosine A1 Receptor (AdoRA1), ADORA1 (gene 134), sequence (P30542 whole entry, looked up): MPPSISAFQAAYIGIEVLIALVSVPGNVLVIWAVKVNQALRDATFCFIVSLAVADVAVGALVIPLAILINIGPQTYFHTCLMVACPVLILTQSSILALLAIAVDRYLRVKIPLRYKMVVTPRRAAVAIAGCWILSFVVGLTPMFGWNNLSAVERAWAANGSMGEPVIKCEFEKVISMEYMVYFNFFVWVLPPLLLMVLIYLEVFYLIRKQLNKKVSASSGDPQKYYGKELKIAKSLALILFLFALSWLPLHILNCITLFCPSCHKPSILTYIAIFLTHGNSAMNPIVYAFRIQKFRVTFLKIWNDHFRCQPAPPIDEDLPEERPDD
# human Adrenergic, Alpha 2c Receptor (Adra2C), ADRA2C (gene 152), sequence (P18825 whole entry, looked up): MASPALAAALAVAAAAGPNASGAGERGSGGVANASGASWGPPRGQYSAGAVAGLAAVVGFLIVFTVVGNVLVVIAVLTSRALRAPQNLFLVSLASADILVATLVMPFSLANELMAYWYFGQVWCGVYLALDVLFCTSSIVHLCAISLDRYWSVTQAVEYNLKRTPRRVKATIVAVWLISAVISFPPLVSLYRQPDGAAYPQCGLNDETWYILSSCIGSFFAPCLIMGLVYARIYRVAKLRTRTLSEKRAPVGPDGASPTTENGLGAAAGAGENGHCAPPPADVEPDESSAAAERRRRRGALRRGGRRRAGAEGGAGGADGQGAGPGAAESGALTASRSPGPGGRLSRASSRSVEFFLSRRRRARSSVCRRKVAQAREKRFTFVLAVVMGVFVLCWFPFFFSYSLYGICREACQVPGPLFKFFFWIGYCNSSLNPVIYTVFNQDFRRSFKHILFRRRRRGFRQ
# human Adrenergic, Alpha 2A Receptor (Adra2A), ADRA2A (gene 150), sequence (P08913 whole entry, looked up): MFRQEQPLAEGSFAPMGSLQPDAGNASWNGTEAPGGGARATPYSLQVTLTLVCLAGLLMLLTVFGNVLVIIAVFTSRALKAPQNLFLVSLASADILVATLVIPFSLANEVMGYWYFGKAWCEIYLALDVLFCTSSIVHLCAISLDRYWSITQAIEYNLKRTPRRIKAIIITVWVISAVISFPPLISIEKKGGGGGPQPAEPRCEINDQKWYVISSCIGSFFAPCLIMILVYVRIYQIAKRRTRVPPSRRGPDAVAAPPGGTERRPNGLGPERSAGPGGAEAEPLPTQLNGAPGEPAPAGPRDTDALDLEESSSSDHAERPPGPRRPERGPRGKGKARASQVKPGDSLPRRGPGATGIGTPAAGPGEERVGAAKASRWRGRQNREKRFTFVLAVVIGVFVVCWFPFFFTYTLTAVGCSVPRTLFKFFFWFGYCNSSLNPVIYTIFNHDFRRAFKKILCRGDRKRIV
# human Adrenergic, Beta 1 Receptor (Adrb1), ADRB1 (gene 153), sequence (P08588 whole entry, looked up): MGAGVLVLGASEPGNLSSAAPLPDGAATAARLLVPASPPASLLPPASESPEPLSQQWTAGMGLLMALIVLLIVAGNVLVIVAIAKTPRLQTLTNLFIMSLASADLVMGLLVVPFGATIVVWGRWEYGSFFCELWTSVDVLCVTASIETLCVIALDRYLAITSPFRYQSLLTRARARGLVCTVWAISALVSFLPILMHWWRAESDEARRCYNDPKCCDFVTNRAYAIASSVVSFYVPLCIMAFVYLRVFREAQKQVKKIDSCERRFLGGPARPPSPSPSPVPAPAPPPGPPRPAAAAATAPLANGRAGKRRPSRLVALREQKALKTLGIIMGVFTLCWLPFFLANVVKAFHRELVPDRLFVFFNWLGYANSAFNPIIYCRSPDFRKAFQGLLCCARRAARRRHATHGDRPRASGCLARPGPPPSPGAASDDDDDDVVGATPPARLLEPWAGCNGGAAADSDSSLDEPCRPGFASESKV
# Beta-2 adrenergic receptor (Homo sapiens), sequence (P07550 whole entry, looked up): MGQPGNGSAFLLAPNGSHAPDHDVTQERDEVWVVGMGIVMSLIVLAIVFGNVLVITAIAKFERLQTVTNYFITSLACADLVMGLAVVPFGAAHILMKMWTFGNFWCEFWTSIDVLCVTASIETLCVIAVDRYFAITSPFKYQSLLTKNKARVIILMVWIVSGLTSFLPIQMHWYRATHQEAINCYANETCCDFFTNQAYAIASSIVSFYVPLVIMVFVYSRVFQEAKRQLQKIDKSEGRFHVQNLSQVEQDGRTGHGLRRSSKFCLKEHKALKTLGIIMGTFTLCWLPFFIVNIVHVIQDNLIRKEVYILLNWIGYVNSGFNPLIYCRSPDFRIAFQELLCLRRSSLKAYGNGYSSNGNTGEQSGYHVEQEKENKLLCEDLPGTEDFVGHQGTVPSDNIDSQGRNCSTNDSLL
compound,measurement,setting,value
CCCCCC1C(=O)CCC1CC(=O)OC (configuration not stated),outcome,[1],inactive
O=C1OC2(c3ccc(O)cc3Oc3cc(O)ccc32)c2ccccc21,outcome,[1],inactive
C#C[C@]1(O)CC[C@H]2[C@@H]3CCc4cc(O)ccc4[C@H]3CC[C@@]21C,AC50,[2],6.76 µM (active)
CC/C(=C(\c1ccccc1)c1ccc(OCCN(C)C)cc1)c1ccccc1,AC50,[3],6.95 µM (active)
same,outcome,[1],inactive
same,AC50,[4],6.32 µM (active)
same,AC50,[5],4.89 µM (active)
same,AC50,[6],9.54 µM (active)
Cc1cc(O)c(C)c(C)c1O,outcome,[1],inactive
O=C(c1ccc(OCCN2CCCCC2)cc1)c1c(-c2ccc(O)cc2)sc2cc(O)ccc12,AC50,[3],3.5 µM (active)
same,AC50,[1],0.508 µM (active)
same,AC50,[4],3.57 µM (active)
same,outcome,[7],inactive
same,AC50,[5],2.27 µM (active)
same,AC50,[2],6.13 µM (active)
same,AC50,[8],9.52 µM (active)
same,AC50,[9],10.5 µM (active)
same,AC50,[6],2.78 µM (active)
same,AC50,[10],11.8 µM (active)
O=C1OCc2ccccc21,outcome,[2],inactive
COc1ccc(C(C)=O)cc1,outcome,[7],inactive
O=S1(=O)CC(Cl)(Cl)C(Cl)(Cl)C1,outcome,[1],inactive
